Experimental data reported in PubChem BioAssay AID1285 (Columbia University Molecular Screening Center, 2008).
The whole screen tested about 190,000 compounds, of which about 1,600 (0.84%) were called active. Many of the other results were omitted from the sample, so actives are more common in it than they were. Values without a mark were called inactive.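 The calls were made as follows: active = inhibition above a set limit, derived from the sample mean plus 3 SD (cut at about 45% in these data); inconclusive = one replicate passes the limit while the other fails; inactive = the rest.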

Experiment: inhibitors of APP translation via 5'UTR reporter, primary screen, APP 5'UTR luciferase, SH-SY5Y cells (AID 1285)
Conditions: SH-SY5Y APP 5'UTR-luciferase reporter, luminescence; at 2 µM; stronger effect = higher value

SMILES | inhibition
CCOc1ccccc1C(=O)NCc1ccco1 | -2.6%
COc1ccc(NC(=O)c2nc(-n3nc(C)cc3C)ccc2Cl)cc1Cl | 21.2%
C/C=C/c1ccc(OCC(O)CN2CCCCCCC2)c(OC)c1 (stereo unspecified) | -39%
Cc1cc(N2CCN(C)CC2)nc2ccc(NC(=S)N3CCOCC3)cc12 | -5.6%
Cc1cc(N/N=C/c2ccccc2F)c2ccccc2n1 | -7.2%
Cc1cc(-c2n[nH]c(=S)n2/N=C/C(Br)=C/c2ccccc2)n[nH]1 | 83.5% (active)
COC(=O)c1c(C)oc2ccc(N(C(=O)Oc3ccccc3)S(=O)(=O)c3ccccc3)cc12 | 0.2%
O=c1nc(N/N=C/c2ccco2)cn[nH]1 | 12.4%
CSCC[C@H](NC(=O)NC1CCCC1)C(=O)O | 20.9%
O=C(CCN1C(=O)c2ccccc2C1=O)NNC(=O)c1ccc(Cl)cc1Cl | -9.9%
O=C(O)COc1ccc(-c2nccc(-c3cccs3)n2)cc1 | 69% (active)
COc1cccc(/C(C)=N/Nc2ncc(Cl)cc2Cl)c1 | -24.9%
COc1ccc(NC(=S)NCCNC(C)=O)cc1 | -0.5%
C/C(=N\NC(=O)Cc1ccc(F)cc1)c1ccc(F)cc1 | 10.7%
COc1ccccc1NC(=O)C1=C(C)Nc2nc3ccccc3n2C1c1cccs1 (stereo unspecified) | 91% (active)
O=C(N/N=C/c1coc2ccccc2c1=O)c1cc2ccccc2o1 | 0.7%
O=c1c2cc3c(=O)n(CC4CCCO4)c(=O)c3cc2c(=O)n1CC1CCCO1 (stereo unspecified) | -21.8%
C=CCn1c(C)cc(C2=NNC(=NCC)SC2)c1C | 69.1% (active)
O=C(COC(=O)c1cnc(Cl)c(Cl)c1)NCc1ccco1 | 6.8%

SMILES | inhibition
COc1ccc(/C=N/Nc2nc3ccccc3c(=O)[nH]2)cc1 | -92.9%
O=C(NCc1ccc2c(c1)OCO2)c1ccc2c(c1)C(=O)N(CC1CCCO1)C2=O (stereo unspecified) | 3.9%
CCCCn1nc(C(=O)Nc2ccc(S(=O)(=O)Nc3ncccn3)cc2)c2ccccc2c1=O | -36.5%
CCOC(=O)c1c(C)[nH]c(=S)c(C#N)c1-c1ccccc1 | 17.1%
Cc1ccc2[nH]c(C)c(CCNC(=O)NC3CCCCC3)c2c1 | 2.7%
Clc1cccc(CN2COc3c(cc(Cl)c4cccnc34)C2)c1 | 74.6% (active)
O=C(Cc1cccs1)N(CC1CCCO1)C1(C(=O)NC2CCCCC2)CCCCC1 (stereo unspecified) | -11.4%
CNc1ccc(NC(C)=O)cc1[N+](=O)[O-] | -17.6%
CN(NC(=O)c1ccccc1F)c1nc(C(F)(F)F)nc2ccccc12 | 91% (active)
C/C(=N\N)c1c(-c2ccccc2)c2cc(Br)ccc2[nH]c1=O | -3.6%
CCOc1cc(N2CCOCC2)c(OCC)cc1NC(=O)C1=NN(c2cccc(C)c2)C(=O)CC1 | -5.2%
Cc1cnc(NC(=O)CSc2nnc(-c3ccc(Cl)cc3Cl)n2N)s1 | -0.1%
C=CCn1c(SCc2ccc(Cl)c(Cl)c2)nnc1C(CO)NC(=O)c1ccc(OC)cc1 (stereo unspecified) | -13.3%
Cc1cc(C(=O)NNC(=O)CCC2CCCCC2)c(C)o1 | -4%
Cc1ccc(-c2cc(=O)c3ccc(F)cc3[nH]2)cc1 | -29.4%
Cc1c(Cl)c([N+](=O)[O-])nn1Cc1ccc(C(=O)N/N=C\c2cc(Cl)ccc2O)o1 | 68.5% (active)
CCOC(=O)N1CCN(C(=O)COc2ccc(Cl)cc2C)CC1 | 49.2% (active)
CC(C)(C)NC(=O)NC(=O)COC(=O)C1(C)CC1(Cl)Cl (stereo unspecified) | 12.7%
O=C(OCC(=O)c1cccs1)C1=COCCO1 | -41.7%

SMILES | inhibition
CC(=O)Nc1ccc(S(=O)(=O)N2CCSCC2)cc1 | 11.7%
CCCCCCCCCCOC(=O)C[N+](C)(C)CC1CCCCC1O (stereo unspecified) | -4.7%
CCCC(=O)Nc1nc2ccc(NC(=O)c3cccnc3)cc2s1 | 4.1%
Cc1cccc(N2C(=O)SC(SC(=Nc3ccccc3)Nc3ccccc3)C2=O)c1 (stereo unspecified) | -14.2%
Cc1[nH]c2ccccc2c1/C=N\NC(=O)Cn1nnc(-c2ccccc2)n1 | -1.1%
COc1ccc(Cc2n[nH]c(=S)n2NC(=O)Nc2ccc(C)cc2)cc1 | -47.2%
O=C(Nc1ccon1)c1sc2ccccc2c1Cl | -68.6%
O=c1c2c(nc3cc(-c4cccc(Cl)c4)[nH]n13)CCCC2 | -158%
Cc1c(Cl)c([N+](=O)[O-])nn1CCCC(=O)Nc1cc(Cl)ccc1Cl | -6.1%
COc1cc(/C=C2\SC(=S)N(Nc3ncc(C(F)(F)F)cc3Cl)C2=O)cc(OC)c1OC | 0.7%
COc1ccc(Cc2nnc(N/N=C/c3ccccc3O)[nH]c2=O)cc1OC | 85.9% (active)
COc1ccc(CS(=O)/C(Cl)=C(/Cl)C(=O)Nc2ccc(OC)nc2)cc1 (stereo unspecified) | 94% (active)
CCOC(=O)N1CCN(C(=O)CSc2ccc(Cl)cc2)CC1 | 5%
COc1ccc(C(=O)Nc2ccc(F)cc2F)cc1 | -131%
C=CCc1ccc(OCC(O)CN2CCN(Cc3ccccc3)CC2)c(OC)c1 (stereo unspecified) | -8.6%
O=C(Nc1ccccc1Cl)/C(Cl)=C(\Cl)S(=O)c1ccccc1 (stereo unspecified) | 93.8% (active)
Cc1c(/C=N\NC(=O)c2cc3ccccc3o2)c2ccccc2n1C | 78% (active)
CN(NC(=O)c1ccccc1)c1nc2ccccc2nc1C(F)(F)F | -3.6%
